Measurements published in paper PMC5540273 (PLoS ONE, 2017).
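Also: KINOMEscan kinase panel screen.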

Each compound was assayed on TTK. Conditions: concentration: 1 μM, replicates: in singlicate; n = 1.
`Cn1cc(-c2ccc3c(c2)CCN3C(=O)Cc2cccc(Cl)c2)c2c(N)ncnc21` [GSK2606590] was tested, and the “%Inh” value was 30%.
For `COc1ccc(-c2coc3ccc(-c4nnc(SCc5ccc(OC)c(C(F)(F)F)c5)o4)cc23)cc1`, the “%Inh” value was 1%.
In the case of `CCS(=O)(=O)c1ccc(OC)c(Nc2nccc(-c3c(-c4cccc(NC(=O)c5c(F)cccc5F)c4)nn4ncccc34)n2)c1` [GSK326180], the “%Inh” value is reported as 0%.
`O=C(Nc1cccc(-c2nn3ccccc3c2-c2ccnc(Nc3cccc(C(F)(F)F)c3)n2)c1)c1c(F)cccc1F` [GSK292658] was tested, and the “%Inh” value was 20%.
`NCCCC(NC(=O)c1cc(Br)c(-c2ccnc3[nH]ccc23)s1)c1ccccc1.O=C(O)C(F)(F)F.O=C(O)C(F)(F)F` (stereo not shown) [GSK1287544] was tested, and the “%Inh” value was 21%.
In the case of `CC(=O)Nc1nc2cnc(Nc3cc(NC(=O)c4cccc(C5(C#N)CC5)c4Cl)ccc3C)nc2s1`, the “%Inh” value is reported as 21%.
`COc1ccc(CNC(=O)NC2CCN(c3ccnc(Nc4ccc(F)cc4)n3)CC2)cc1` [GSK1379788] was tested, and the “%Inh” value was 0%.
With `Clc1ccc(-c2nn3ncccc3c2-c2ccnc(Nc3ccc4c(c3)OCCO4)n2)cc1` [GW829116] the “%Inh” value was 2%.
With `CC(C)(C)c1ccc2nccc(Nc3cccc(O)c3)c2c1` [GW856795] the “%Inh” value was 0%.
`COc1cc(Nc2nccc(N3CCC(NC(=O)Nc4cccc(C(C)=O)c4)C3)n2)cc(OC)c1OC` (stereo not shown) [GSK1379753] was tested, and the “%Inh” value was 21%.
`COc1cc(Nc2nccc(-c3c(-c4cccc(NC(=O)c5c(F)cccc5F)c4)nn4ccccc34)n2)cc(OC)c1OC` [GSK323521] was tested, and the “%Inh” value was 10%.
For `COc1cccc(NC(=O)NC2CCN(c3ccnc(Nc4cc(OC)c(OC)c(OC)c4)n3)C2)c1` (stereo not shown) [GSK1379763], the “%Inh” value was 5%.
With `O=C(O)C(F)(F)F.O=C(O)C(F)(F)F.O=c1[nH]ccc2nc(N[C@@H]3CCCNC3)nc(Nc3ccc(S(=O)(=O)N4CCOCC4)cc3)c12` [GSK2177277] the “%Inh” value was 96.8%.
`CCCCc1nn2ncccc2c1-c1ccnc(Nc2ccc(N3CCN(C)CC3)cc2)n1` [GW684941] was tested, and the “%Inh” value was 50%.
For `CN(c1ccc(NC(=O)Nc2cc(C(F)(F)F)ccc2F)cc1)c1ccnc(Nc2ccc(S(N)(=O)=O)cc2)n1` [GW809893], the “%Inh” value was 22%.
`Nc1ncc(-c2cccnc2)c2scc(-c3ccc4c(c3)CCN4C(=O)Cc3ccccc3)c12` [GSK683281] was tested, and the “%Inh” value was 0%.
In the case of `Cc1ccc(C(=O)Nc2ccc(Nc3ccnc4cc(-c5nccs5)ccc34)cc2O)cc1.Cl` [GW494702], the “%Inh” value is reported as 0%.
`COc1cc(Nc2nccc(N3CCC(NC(=O)c4cc5ccccc5s4)C3)n2)cc(OC)c1OC` (stereo not shown) [GSK1379760] was tested, and the “%Inh” value was 0%.
With `O=C(Nc1cccc(-c2nn3ccccc3c2-c2ccnc(Nc3cccc(F)c3)n2)c1)c1c(F)ccc(F)c1Cl` [GSK357952] the “%Inh” value was 28%.
With `CN(C)Cc1ccc(-c2ccc3c(Nc4ccc(Oc5ccccn5)cc4)ccnc3c2)o1` [GW567148] the “%Inh” value was 0%.
`CNC(=O)c1ccccc1Nc1nc(Nc2ccc(N3CCOCC3)cc2)ncc1Cl.Cl` [GSK1576028] was tested, and the “%Inh” value was 95%.
With `Cl.Cl.NCC(NC(=O)c1cc(-c2ccccc2)c(-c2ccnc3[nH]ccc23)s1)c1ccccc1` (stereo not shown) [GSK1321561] the “%Inh” value was 0%.
`COc1ccc(Nc2nccc(N3CCC(NC(=O)Nc4cccc(OC)c4)C3)n2)cc1` (stereo not shown) [GSK1379742] was tested, and the “%Inh” value was 0%.
`COC(=O)Nc1nc2cc(Oc3ccc(NC(=O)Nc4cc(C(F)(F)F)ccc4F)cn3)ccc2[nH]1.Cl.Cl` [GW681170] was tested, and the “%Inh” value was 43%.
`O=C(Nc1n[nH]c2cc(-c3ccoc3)ccc12)C1CC1` [SB-738481] was tested, and the “%Inh” value was 0%.
In the case of `CSc1cccc2c(-c3ccncn3)c(-c3ccc(F)cc3)nn12` [GW514786], the “%Inh” value is reported as 8%.
`c1ccc(Oc2ccc(Nc3ccnc4cc(-c5ccc(CNCCN6CCOCC6)o5)ccc34)cc2)nc1` [GW567145] was tested, and the “%Inh” value was 7%.
In the case of `Nc1ncnc2c1nc(-c1ccccc1)n2-c1ccccc1` [SKF-97293], the “%Inh” value is reported as 0%.
For `Cl.c1ccc(-c2ccc3c(Nc4ccc5[nH]ccc5c4)ccnc3c2)nc1` [GW440138], the “%Inh” value was 0%.
In the case of `Cl.NC(=O)c1cccc(Nc2nccc(Nc3ccc(Oc4c(Cl)cccc4Cl)c(Cl)c3)n2)c1` [GW659009], the “%Inh” value is reported as 10%.
For `Cc1occc1-c1ncc(OC[C@@H](N)Cc2c[nH]c3ccccc23)cc1-c1ccc2[nH]nc(C)c2c1.O=C(O)C(F)(F)F` [GSK682037], the “%Inh” value was 22%.
